Data from PubChem BioAssay.
Activity calls are given as the source filed them. Unless noted, no rule for the calls is given here.

Legend:
[1] = tested on: Wnt5a (protein binding on small-molecule microarray); test: Wnt5a binders on small-molecule microarray, primary screen, biophysical, 635/667 nm fluorescence (AID 1142); conditions: 635 nm fluorescence, higher = more signal;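 also: fluorescence read at 667 nm with signal to noise per printed feature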
[2] = cell viability in Huh7 cells, primary screen, cytotoxicity control for HCV replication inhibitor project, CellTiter-Glo luminescence, basal, 48 h (AID 1143); conditions: Huh7 HCV replicon, higher = more signal, called active from +8 up or from −8 down;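 also: Huh7 hepatoma cells carrying a hepatitis C replication reporter with no stimulus; test concentration not given here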
[3] = P. aeruginosa biofilm formation inhibitors, primary screen, PAO1 strain, BacTiter-Glo luminescence, LB-PBS (AID 1144); conditions: 12 h, higher = more signal
[4] = CREB reporter modulators without forskolin, primary screen, cell-based, PC12, CRE-LacZ reporter, unstimulated (AID 1145); conditions: no forskolin, luminescence, 4.5 h, higher = more signal, called active from +8 up or from −8 down
[5] = CREB reporter modulators under forskolin, primary screen, cell-based, PC12, CRE-LacZ reporter, forskolin-stimulated (AID 1146); conditions: luminescence, 4.5 h, higher = more signal, called active from +8 up or from −8 down;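 also: PC12 cells with 6xCRE LacZ reporter stimulated by forskolin 10 µM; beta-galactosidase reporter signal reflecting CREB driven transcription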
[6] = target: Streptavidin (Streptomyces avidinii) (UniProt P22629); test: streptavidin binders on small-molecule microarray, primary screen, artefact control for SMM compound annotation, biophysical, 635/667 nm fluorescence (AID 1147); conditions: streptavidin binding, higher = more signal;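 also: signal reflects streptavidin binding to arrayed compounds as a control protein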
[7] = small-molecule binders of probe aInhba, primary screen, biochemical, small-molecule microarray, 635/667 nm fluorescence (AID 1148); conditions: higher = more signal;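 also: score merges 667nm spot fluorescence with signal-to-noise for antibody binding to printed compounds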
[8] = target: Torsin-1A (Homo sapiens) (UniProt O14656); test: torsin A binders from cell lysate, primary screen, small-molecule microarray, wild-type, 635/667 nm (AID 1149); conditions: COS7 hTOR1A-WT lysate, 635 nm fluorescence, higher = more signal
[9] = target: Torsin-1A (Homo sapiens) (UniProt O14656); test: small-molecule binders of mutant TOR1A in lysate, primary screen, cell lysate, small-molecule microarray, COS7 lysate, 635/667 nm fluorescence (AID 1150); conditions: COS7 hTOR1A mutant lysate, 635 nm fluorescence, higher = more signal;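 also: score pools 667 nm emission and signal to noise measuring lysate protein binding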
[10] = tested on: Sonic hedgehog protein (Shh); test: small-molecule binders of Shh protein, primary screen, biochemical, small-molecule microarray, 635/667 nm fluorescence (AID 1151); conditions: small-molecule microarray binding, 635 nm fluorescence; higher = more signal;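 also: Shh protein binding to compounds spotted on small-molecule microarray slides; score combines spot fluorescence intensity with signal-to-noise across triplicate slides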
[11] = E. coli DRC41 culture turbidity changes, primary screen, E. coli filamentation inducer project, strain DRC41, OD650, 48 h (AID 1152);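 also: E. coli MC1000 strain DRC41 lacking acrAB efflux pump and sulA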; conditions: E. coli DRC41 (acrAB sulA), higher = more signal, called active from +8 up or from −8 down
[12] = small-molecule binders of probe aLefty1, primary screen, biochemical, small-molecule microarray, 635/667 nm fluorescence (AID 1153); conditions: higher = more signal;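 also: score merges spot fluorescence with signal-to-noise ratio from the scanned slide images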
[13] = PSAC antagonists in infected red cells, primary screen, cell-based, P. falciparum Indochina, OD700, 1 h (AID 1154); conditions: P. falciparum Indochina infected RBC osmotic lysis, higher = more signal, called active from +8 up or from −8 down
[14] = PSAC antagonists in infected red cells, primary screen, cell-based, P. falciparum Indochina, OD700, 2 h (AID 1155);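 also: lysis reports solute entry through the parasite surface anion channel PSAC; channel blockers reduce lysis of infected cells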; conditions: P. falciparum Indochina infected erythrocytes, osmotic lysis OD700; higher = more signal, called active from +8 up or from −8 down
[15] = osmotic lysis modulators in infected erythrocytes, primary screen, PSAC antagonist project, cell-based, P. falciparum Indochina, OD700, 3 h (AID 1156); conditions: higher = more signal, called active from +8 up or from −8 down
[16] = PSAC antagonists in infected red cells, primary screen, cell-based, P. falciparum Indochina, OD700, 18 h (AID 1157); conditions: P. falciparum Indochina infected erythrocytes, osmotic lysis OD700, 18 h; higher = more signal, called active from +8 up or from −8 down
[17] = modulators of S6 phosphorylation in cells, primary screen, cell-based, A549, cytoblot, luminescence, serum-stimulated (AID 1158); conditions: A549 phospho-S6 cytoblot, 5 h, higher = more signal;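 also: serum-stimulated A549 lung adenocarcinoma cells; signal is phosphorylated S6 detected by cytoblot immunostaining with HRP secondary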
[18] = target: NADPH oxidase 2 (Homo sapiens) (UniProt P04839); test: NOX2-dependent H2O2 signal modulators, primary screen, NOX inhibitor project, cell-based, HEK293-NOX2, PMA-stimulated, Amplex Red fluorescence (AID 1159); conditions: 45 min, higher = more signal, called active from +8 up or from −8 down; also: test concentration not given here
[19] = target: NADPH oxidase 4 (Homo sapiens) (UniProt Q9NPH5); test: NOX4-dependent H2O2 signal modulators, primary screen, NOX inhibitor project, cell-based, HEK293-NOX4, tetracycline-induced, Amplex Red fluorescence (AID 1160); conditions: 45 min, higher = more signal, called active from +8 up or from −8 down
[20] = target: NADPH oxidase 5 (Homo sapiens) (UniProt Q96PH1); test: NOX5-dependent H2O2 signal modulators, primary screen, NOX inhibitor project, cell-based, HEK293-NOX5, Amplex Red fluorescence (AID 1161); conditions: HEK293-NOX5, ionomycin, 45 min, higher = more signal
Chain of NADPH oxidase 5 (Homo sapiens) (Q96PH1 whole entry, looked up): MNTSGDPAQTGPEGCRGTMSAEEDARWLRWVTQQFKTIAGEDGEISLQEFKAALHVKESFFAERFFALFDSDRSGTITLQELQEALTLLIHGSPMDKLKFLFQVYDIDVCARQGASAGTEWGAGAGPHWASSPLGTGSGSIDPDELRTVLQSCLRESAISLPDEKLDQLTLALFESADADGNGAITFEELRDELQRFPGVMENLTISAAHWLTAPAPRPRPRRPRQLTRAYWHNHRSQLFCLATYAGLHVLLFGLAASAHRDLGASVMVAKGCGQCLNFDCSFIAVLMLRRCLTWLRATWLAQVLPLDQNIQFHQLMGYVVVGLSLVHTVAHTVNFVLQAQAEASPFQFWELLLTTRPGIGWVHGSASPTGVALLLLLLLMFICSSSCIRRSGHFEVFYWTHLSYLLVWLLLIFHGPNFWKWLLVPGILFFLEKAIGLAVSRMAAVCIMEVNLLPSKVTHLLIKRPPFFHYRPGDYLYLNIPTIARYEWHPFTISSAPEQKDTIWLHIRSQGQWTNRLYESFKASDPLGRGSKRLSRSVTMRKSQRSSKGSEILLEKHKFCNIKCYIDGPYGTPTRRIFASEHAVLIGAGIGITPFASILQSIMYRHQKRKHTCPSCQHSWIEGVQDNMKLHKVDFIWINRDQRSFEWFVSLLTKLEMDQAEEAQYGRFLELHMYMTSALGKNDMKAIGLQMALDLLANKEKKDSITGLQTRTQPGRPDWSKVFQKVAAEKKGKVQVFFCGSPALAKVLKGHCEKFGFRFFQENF

Chain of NADPH oxidase 2 (Homo sapiens) (P04839 whole entry, looked up): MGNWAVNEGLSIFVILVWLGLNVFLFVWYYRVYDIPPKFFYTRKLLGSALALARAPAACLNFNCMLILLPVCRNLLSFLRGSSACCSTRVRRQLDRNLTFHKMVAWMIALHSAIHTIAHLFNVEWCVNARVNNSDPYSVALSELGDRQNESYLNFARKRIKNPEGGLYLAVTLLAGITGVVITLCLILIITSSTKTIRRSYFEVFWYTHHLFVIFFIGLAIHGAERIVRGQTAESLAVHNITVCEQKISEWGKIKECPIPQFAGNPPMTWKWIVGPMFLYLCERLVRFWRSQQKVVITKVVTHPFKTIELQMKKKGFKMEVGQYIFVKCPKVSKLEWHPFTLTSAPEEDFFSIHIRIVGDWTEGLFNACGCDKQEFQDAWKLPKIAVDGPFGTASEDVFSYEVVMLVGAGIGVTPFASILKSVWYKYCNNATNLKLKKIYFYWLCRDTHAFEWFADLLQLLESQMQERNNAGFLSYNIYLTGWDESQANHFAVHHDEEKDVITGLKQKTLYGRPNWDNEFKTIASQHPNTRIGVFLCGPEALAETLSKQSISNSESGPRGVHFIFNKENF
Chain of Torsin-1A (Homo sapiens) (O14656 whole entry, looked up): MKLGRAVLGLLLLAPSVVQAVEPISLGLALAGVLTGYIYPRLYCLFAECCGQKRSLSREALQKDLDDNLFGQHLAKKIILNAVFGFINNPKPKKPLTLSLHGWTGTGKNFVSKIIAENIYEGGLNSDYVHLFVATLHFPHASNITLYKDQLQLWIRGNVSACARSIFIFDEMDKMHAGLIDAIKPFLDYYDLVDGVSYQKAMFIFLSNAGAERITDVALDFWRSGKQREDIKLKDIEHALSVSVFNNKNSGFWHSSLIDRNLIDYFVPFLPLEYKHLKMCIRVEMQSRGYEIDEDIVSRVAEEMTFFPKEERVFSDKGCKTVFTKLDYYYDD
Chain of NADPH oxidase 4 (Homo sapiens) (Q9NPH5 whole entry, looked up): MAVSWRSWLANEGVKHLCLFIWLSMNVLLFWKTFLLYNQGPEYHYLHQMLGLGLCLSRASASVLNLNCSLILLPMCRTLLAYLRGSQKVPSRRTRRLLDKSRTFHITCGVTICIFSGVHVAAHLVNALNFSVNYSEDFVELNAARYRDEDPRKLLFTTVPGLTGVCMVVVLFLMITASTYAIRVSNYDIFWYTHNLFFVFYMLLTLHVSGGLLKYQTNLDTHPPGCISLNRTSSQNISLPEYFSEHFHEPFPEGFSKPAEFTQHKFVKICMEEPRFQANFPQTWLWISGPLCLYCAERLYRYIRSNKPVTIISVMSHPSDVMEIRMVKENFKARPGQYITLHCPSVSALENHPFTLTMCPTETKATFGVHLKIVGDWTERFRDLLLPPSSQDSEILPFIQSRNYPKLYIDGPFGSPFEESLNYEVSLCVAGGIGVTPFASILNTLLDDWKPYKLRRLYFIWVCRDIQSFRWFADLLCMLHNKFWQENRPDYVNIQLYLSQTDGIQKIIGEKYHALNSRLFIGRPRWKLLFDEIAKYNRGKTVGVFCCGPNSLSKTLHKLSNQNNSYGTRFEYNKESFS
Chain of Streptavidin (Streptomyces avidinii) (P22629 whole entry, looked up): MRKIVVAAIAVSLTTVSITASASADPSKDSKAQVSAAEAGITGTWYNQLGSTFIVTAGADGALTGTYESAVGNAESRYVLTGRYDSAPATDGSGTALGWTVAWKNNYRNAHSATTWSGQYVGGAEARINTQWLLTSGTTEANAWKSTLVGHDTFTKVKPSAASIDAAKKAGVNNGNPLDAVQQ

Row | Structure (SMILES) | composite z-score [1] | z-score [2] | z-score [3] | z-score [4] | z-score [5] | composite z-score [6] | composite z-score [7] | composite z-score [8] | composite z-score [9] | composite z-score [10] | z-score [11] | composite z-score [12] | z-score [13] | z-score [14] | z-score [15] | z-score [16] | z-score [17] | z-score [18] | z-score [19] | z-score [20]
1 | CC1=C2[C@@H](CCc3ccccc3)OB(O)C[C@@H]2[C@@H]2C(=O)C=CC(=O)[C@@H]2C1 | 0.135 | -0.894 (inactive) | 0.0958 (inactive) | 14.1 (active) | 28.4 (active) | 0.537 | -0.0873 | 0.355 | 0.474 | 1.44 | -0.23 (inactive) | 0.0402 | 2.27 (inactive) | 0.229 (inactive) | 0.236 (inactive) | 0.182 (inactive) | 0.166 | -0.128 (inactive) | -2 (inactive) | -3.15
2 | NC(=O)NCC#Cc1ccc2c(c1)[C@]1(C(=O)N2)[C@H](c2ccc(OCCO)cc2)N2[C@H](c3ccccc3)[C@H](c3ccccc3)OC(=O)[C@H]2[C@@H]1C(=O)N1CCCCCCC1 | 1.4 | 0.132 (inactive) | 0.848 (inactive) | -0.0515 (inactive) | 0.449 (inactive) | 3.11 | 1.93 | 0.533 | 1.02 | 1.35 | -1.89 (inactive) | 2.86 | 4.46 (inactive) | 1.05 (inactive) | 0.323 (inactive) | 0.565 (inactive) | -0.0231 | 1.9 (inactive) | 1.15 (inactive) | 0.333
3 | CCOC(=O)C1=CC[C@@H](c2ccccc2)N(S(=O)(=O)c2ccc(C)cc2)[C@H]1C=C(C)C | 0.367 | -4.76 (inactive) | 0.514 (inactive) | -0.378 (inactive) | 0.807 (inactive) | 1.44 | 0.246 | 0.258 | 1.46 | 0.839 | -0.179 (inactive) | 0.129 | 2.27 (inactive) | 1.42 (inactive) | -0.627 (inactive) | 0.756 (inactive) | -0.459 | -0.0156 (inactive) | 1.39 (inactive) | 1.43
4 | COc1ccc(C#Cc2ccc3c(c2)[C@]2(C(=O)N3)[C@H](C(=O)O)[C@H]3C(=O)O[C@H](c4ccccc4)[C@H](c4ccccc4)N3[C@@H]2c2ccc(OCCO)cc2)cc1 | 0.356 | -0.969 (inactive) | -0.859 (inactive) | 0.272 (inactive) | 0.408 (inactive) | 1.59 | 0.399 | -0.0331 | 0.739 | 1.3 | 0.962 (inactive) | 0.33 | 3.33 (inactive) | -0.266 (inactive) | -8.91 (active) | -0.097 (inactive) | -0.0207 | 1.67 (inactive) | -0.925 (inactive) | 1.12
5 | COC(=O)[C@@]1(Cc2ccc(OC)cc2)[C@H]2c3cc(C(=O)N(C)C)n(Cc4cc(F)c(F)c(F)c4)c3C[C@H]2CN1C(=O)c1ccccc1 | 0.397 | -4.47 (inactive) | -0.00792 (inactive) | 1.34 (inactive) | 1.12 (inactive) | 1.63 | 0.528 | -0.312 | 0.712 | -0.692 | -1.69 (inactive) | 0.946 | 3.64 (inactive) | 0.0174 (inactive) | 1.3 (inactive) | -1.37 (inactive) | 0.968 | -2.92 (inactive) | -1.41 (inactive) | -2.54
6 | COCCOC(=O)N1C(=O)[C@@]2(c3cc(C#CCC(C(=O)OC)C(=O)OC)ccc31)[C@H](c1ccc(OCCO)cc1)N1[C@H](c3ccccc3)[C@H](c3ccccc3)OC(=O)[C@H]1[C@@H]2C(N)=O | 0.0271 | -1.29 (inactive) | 0.719 (inactive) | 0.892 (inactive) | 1.64 (inactive) | 0.576 | 0.13 | 0.337 | 1.01 | 0.989 | -0.361 (inactive) | -0.147 | 5.25 (inactive) | 1.58 (inactive) | 0.478 (inactive) | 0.59 (inactive) | 0.702 | 2.17 (inactive) | 0.988 (inactive) | 0.717
7 | COc1cc2c(cc1OC)CN(C(=O)[C@@H]1[C@H]3C(=O)O[C@H](c4ccccc4)[C@H](c4ccccc4)N3[C@H](c3ccc(OCCO)cc3)[C@@]13C(=O)Nc1ccc(C#CCCO)cc13)CC2 | 0.452 | -4.91 (inactive) | -1.07 (inactive) | -0.465 (inactive) | 0.0283 (inactive) | 1.64 | -0.0812 | 0.431 | 0.755 | 1.25 | 2.02 (inactive) | 0.273 | 2.85 (inactive) | 0.0851 (inactive) | 0.464 (inactive) | -1.1 (inactive) | 1.71 | -0.303 (inactive) | -0.458 (inactive) | -4.23
8 | C=C(/C(=C/C[C@@H](OC(C)=O)c1ccccc1OCCO)c1cnc2ccccc2c1)C(C)C | 0.515 | -1.35 (inactive) | 0.362 (inactive) | 10.8 (active) | 0.982 (inactive) | -0.02 | 0.167 | 0.72 | 0.0714 | 1.81 | 0.0675 (inactive) | -0.0428 | 11.6 (active) | 2.53 (inactive) | 1.82 (inactive) | 1.04 (inactive) | 0.458 | -1.08 (inactive) | -1.28 (inactive) | -1.49
